Molecules are shown by their SMILES. A number with no mark means an inactive call.

The results in this text go back to the supplement of paper PMC13380429.

The test system of the assay is Vero E6 infected with SARS-CoV-2. The assay is described as follows: inhibition of SARS-CoV-2 cytopathic effect; higher = more antiviral protection, active = above 15. As to conditions: 10000 nM; 48 h. Background: Cytopathic effects are the visible damage that an infection or toxin causes in cultured cells.
Regarding `Cc1cc(I)ccc1Nc1c(C(=O)NOCC2CC2)cc(F)c(F)c1F`, the “inhibition of SARS-CoV-2 cytopathic effect” value (shortened to “inhibition”) was -4.88%.

For `c1ccc2c(-c3cnn4cc(-c5ccc(N6CCNCC6)cc5)cnc34)ccnc2c1`, the “inhibition” value is -26.3%. Under `CCCOc1ccc(S(=O)(=O)N2CCN(CCO)CC2)cc1-c1nc2c(CCC)cn(CC)c2c(=O)[nH]1` [mirodenafil] stands -6.03%. Under `N#CC(c1ccnc(OCc2ccc(CN3CCOCC3)cc2)n1)c1nc2ccccc2s1` (configuration not stated) stands 6.87%.

Consider `C[C@@H]1CN(c2c(F)c(F)c3c(=O)c(C(=O)O)cn(C4CC4)c3c2F)C[C@H](C)N1` [orbifloxacin], for which the “inhibition” value was -4.52%. For the compound `COCC(=O)Nc1c(I)c(C(=O)NCC(O)CO)c(I)c(C(=O)N(C)CC(O)CO)c1I` (configuration not stated) [iopromide], the “inhibition” value was 0.66%. Under `O=C(c1ccccc1)C(O)c1ccccc1` (configuration not stated) [benzoin] stands 0.76%; under `N=C(N)NCCCC[C@@H]1NC(=O)CCSSC[C@@H](C(N)=O)NC(=O)[C@@H]2CCCN2C(=O)[C@H](Cc2c[nH]c3ccccc23)NC(=O)[C@H](CC(=O)O)NC(=O)CNC1=O` [eptifibatide], -2.38%. To `NNCCc1ccccc1` [phenelzine] belongs 3%. As to `O=C(Nc1ccc(C(O)(C(F)(F)F)C(F)(F)F)cc1)c1ccc(C(F)(F)F)cc1`, the “inhibition” value is 1.6%. To `Cc1ccc(Oc2ccccc2-c2csc(N=C3NCCCN3)n2)c(C)c1` [abafungin] belongs -6.36%; to `Nc1c(S(=O)(=O)O)cc(Nc2cccc3ccccc23)c2c1C(=O)c1ccccc1C2=O`, -4.63%.
